# Columns and labels:
# [1] = target: Tyrosine-protein kinase Fer (Homo sapiens) (UniProt P16591); conditions: at 10 µM
# [2] = target: Tyrosine-protein kinase Fes/Fps (Homo sapiens) (UniProt P07332); conditions: at 1 µM
# [3] = target: Tyrosine-protein kinase Fes/Fps (Homo sapiens) (UniProt P07332); conditions: at 10 µM
# [4] = target: Tyrosine-protein kinase Fgr (Homo sapiens) (UniProt P09769); conditions: at 1 µM
# [5] = target: Tyrosine-protein kinase Fgr (Homo sapiens) (UniProt P09769); conditions: at 10 µM
# [6] = target: Vascular endothelial growth factor receptor 3 (Homo sapiens) (UniProt P35916); conditions: at 1 µM
# [7] = target: Vascular endothelial growth factor receptor 3 (Homo sapiens) (UniProt P35916); conditions: at 10 µM
# [8] = target: Macrophage colony-stimulating factor 1 receptor (Homo sapiens) (UniProt P07333); conditions: at 1 µM
# [9] = target: Macrophage colony-stimulating factor 1 receptor (Homo sapiens) (UniProt P07333); conditions: at 10 µM
# [10] = target: Tyrosine-protein kinase Fyn (Homo sapiens) (UniProt P06241); conditions: at 1 µM
# [11] = target: Tyrosine-protein kinase Fyn (Homo sapiens) (UniProt P06241); conditions: at 10 µM
# [12] = target: G protein-coupled receptor kinase 5 (Homo sapiens) (UniProt P34947); conditions: at 1 µM
# [13] = target: G protein-coupled receptor kinase 6 (Homo sapiens) (UniProt P43250); conditions: at 1 µM
# G protein-coupled receptor kinase 6 (Homo sapiens), sequence (P43250 whole entry, looked up): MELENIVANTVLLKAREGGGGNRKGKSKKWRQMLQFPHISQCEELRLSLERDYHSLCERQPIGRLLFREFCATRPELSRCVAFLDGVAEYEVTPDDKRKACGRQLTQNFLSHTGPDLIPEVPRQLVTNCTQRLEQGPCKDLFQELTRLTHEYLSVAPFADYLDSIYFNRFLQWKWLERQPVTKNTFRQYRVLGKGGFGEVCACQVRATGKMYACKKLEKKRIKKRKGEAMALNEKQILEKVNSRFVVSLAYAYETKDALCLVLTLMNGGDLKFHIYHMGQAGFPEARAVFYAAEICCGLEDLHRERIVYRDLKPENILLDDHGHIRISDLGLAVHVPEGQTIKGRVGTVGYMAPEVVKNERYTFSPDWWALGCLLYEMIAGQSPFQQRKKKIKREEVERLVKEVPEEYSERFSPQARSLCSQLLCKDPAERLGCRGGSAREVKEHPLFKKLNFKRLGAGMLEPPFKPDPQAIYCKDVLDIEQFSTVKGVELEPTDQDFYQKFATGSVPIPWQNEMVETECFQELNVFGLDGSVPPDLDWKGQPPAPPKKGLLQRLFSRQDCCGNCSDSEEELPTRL
# G protein-coupled receptor kinase 5 (Homo sapiens), sequence (P34947 whole entry, looked up): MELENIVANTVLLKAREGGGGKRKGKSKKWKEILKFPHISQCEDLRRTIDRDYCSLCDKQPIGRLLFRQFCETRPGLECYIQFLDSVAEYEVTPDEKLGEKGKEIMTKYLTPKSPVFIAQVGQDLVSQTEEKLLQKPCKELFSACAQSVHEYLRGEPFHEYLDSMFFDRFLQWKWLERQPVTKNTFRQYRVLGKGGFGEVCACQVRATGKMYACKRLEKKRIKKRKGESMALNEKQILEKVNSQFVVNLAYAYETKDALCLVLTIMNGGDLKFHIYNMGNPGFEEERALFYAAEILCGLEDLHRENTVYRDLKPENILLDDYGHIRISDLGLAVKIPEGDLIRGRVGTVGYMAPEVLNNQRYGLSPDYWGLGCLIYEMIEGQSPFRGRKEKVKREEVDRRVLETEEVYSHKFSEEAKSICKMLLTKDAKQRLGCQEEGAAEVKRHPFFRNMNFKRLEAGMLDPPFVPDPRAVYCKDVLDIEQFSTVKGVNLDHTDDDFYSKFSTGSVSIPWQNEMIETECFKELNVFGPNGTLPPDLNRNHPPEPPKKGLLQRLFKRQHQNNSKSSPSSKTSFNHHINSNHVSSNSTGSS
# Tyrosine-protein kinase Fes/Fps (Homo sapiens), sequence (P07332 whole entry): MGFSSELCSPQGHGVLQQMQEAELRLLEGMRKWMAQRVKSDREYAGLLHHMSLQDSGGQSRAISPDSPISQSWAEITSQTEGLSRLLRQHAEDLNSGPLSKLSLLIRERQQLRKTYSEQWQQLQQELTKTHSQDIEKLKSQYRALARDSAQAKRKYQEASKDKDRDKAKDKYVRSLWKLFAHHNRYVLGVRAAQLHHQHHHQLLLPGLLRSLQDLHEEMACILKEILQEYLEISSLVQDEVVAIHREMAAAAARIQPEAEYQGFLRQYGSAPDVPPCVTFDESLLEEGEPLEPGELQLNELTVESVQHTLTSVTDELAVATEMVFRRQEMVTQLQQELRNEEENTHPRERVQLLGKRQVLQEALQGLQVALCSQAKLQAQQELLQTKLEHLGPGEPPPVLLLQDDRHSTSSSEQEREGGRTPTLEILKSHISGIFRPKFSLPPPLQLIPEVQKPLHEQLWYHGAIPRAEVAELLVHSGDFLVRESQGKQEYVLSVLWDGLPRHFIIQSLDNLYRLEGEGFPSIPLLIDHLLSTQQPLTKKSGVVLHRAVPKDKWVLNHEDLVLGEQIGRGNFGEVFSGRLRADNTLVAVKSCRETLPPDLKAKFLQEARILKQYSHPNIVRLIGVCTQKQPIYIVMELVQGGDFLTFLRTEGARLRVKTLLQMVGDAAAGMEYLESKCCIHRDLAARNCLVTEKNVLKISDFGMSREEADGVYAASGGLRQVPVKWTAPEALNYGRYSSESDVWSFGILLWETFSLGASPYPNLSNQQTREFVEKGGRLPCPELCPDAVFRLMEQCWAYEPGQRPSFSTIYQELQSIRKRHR
# Vascular endothelial growth factor receptor 3 (Homo sapiens), sequence (P35916 whole entry): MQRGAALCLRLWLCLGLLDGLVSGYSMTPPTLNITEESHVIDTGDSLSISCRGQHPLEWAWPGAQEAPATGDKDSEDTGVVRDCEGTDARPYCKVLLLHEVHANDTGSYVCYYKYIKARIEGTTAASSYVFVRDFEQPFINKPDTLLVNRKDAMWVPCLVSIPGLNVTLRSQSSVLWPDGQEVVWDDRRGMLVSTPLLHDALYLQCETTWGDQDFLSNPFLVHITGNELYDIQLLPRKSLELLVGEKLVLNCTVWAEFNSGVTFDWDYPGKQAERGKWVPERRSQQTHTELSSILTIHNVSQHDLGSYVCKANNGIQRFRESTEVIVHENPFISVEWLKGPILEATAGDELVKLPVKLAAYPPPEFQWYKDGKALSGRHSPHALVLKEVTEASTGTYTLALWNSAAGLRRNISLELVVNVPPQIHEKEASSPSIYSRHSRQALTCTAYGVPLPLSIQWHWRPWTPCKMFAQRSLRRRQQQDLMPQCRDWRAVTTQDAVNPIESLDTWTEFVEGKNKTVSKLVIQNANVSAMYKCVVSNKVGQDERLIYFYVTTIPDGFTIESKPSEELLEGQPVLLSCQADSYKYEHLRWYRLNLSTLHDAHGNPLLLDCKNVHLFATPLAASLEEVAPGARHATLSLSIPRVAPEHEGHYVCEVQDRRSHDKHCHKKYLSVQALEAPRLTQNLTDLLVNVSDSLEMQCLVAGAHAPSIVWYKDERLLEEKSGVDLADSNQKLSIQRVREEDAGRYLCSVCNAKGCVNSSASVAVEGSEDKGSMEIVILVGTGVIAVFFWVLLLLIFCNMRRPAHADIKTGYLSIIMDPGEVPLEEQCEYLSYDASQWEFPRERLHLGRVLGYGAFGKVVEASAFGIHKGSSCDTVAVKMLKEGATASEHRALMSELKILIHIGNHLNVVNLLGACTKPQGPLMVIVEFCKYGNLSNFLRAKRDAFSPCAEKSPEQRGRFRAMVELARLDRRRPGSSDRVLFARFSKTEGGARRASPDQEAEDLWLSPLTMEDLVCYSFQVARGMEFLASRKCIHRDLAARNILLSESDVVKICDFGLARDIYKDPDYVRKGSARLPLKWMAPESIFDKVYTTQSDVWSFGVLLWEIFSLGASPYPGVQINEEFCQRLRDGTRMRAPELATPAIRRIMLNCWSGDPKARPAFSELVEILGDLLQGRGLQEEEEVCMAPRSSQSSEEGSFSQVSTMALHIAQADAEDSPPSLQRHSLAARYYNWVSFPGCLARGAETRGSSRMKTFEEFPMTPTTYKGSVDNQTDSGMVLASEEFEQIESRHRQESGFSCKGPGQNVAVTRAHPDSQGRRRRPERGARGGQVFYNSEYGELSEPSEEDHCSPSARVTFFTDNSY
# Macrophage colony-stimulating factor 1 receptor (Homo sapiens), sequence (P07333 whole entry): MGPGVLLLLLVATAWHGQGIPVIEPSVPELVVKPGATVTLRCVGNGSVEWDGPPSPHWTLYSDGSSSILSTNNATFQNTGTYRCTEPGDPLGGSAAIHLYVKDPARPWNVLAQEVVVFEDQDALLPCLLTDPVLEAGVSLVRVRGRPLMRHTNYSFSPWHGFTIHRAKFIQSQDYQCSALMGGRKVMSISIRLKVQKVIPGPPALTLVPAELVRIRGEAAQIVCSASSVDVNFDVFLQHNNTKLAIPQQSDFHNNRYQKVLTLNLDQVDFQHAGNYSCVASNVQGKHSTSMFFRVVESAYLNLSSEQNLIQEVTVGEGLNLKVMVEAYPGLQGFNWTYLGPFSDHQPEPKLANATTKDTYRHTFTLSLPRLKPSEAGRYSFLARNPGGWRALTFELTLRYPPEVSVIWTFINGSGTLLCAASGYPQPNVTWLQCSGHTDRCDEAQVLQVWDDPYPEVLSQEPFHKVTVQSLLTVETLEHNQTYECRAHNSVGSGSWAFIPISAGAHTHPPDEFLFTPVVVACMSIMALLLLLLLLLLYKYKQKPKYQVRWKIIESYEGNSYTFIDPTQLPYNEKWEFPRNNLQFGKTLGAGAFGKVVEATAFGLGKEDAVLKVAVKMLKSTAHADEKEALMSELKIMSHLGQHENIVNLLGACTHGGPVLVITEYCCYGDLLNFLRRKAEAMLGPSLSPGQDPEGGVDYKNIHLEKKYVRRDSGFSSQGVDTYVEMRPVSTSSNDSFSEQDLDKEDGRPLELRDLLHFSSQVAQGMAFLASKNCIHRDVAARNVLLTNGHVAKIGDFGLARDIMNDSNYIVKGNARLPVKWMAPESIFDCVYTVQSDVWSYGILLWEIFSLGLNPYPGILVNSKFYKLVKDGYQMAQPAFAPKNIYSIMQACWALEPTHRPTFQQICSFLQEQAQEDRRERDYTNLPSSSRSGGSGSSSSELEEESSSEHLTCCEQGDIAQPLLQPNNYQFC
# Tyrosine-protein kinase Fgr (Homo sapiens), sequence (P09769 2-529 limits assumed): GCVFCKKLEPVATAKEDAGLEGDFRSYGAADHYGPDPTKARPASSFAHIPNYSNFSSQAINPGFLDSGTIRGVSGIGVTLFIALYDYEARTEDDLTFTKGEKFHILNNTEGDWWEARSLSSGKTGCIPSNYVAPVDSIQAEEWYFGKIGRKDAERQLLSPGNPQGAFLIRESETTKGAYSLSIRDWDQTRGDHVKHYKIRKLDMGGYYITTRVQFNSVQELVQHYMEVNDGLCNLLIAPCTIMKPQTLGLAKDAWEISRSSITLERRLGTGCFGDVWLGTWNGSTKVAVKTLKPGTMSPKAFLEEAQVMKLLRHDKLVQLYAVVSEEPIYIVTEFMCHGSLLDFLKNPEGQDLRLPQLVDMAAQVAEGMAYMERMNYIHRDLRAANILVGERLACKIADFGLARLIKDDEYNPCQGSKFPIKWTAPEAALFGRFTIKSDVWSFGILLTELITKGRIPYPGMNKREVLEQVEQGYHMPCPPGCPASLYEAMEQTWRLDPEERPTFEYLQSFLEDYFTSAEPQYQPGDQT
structure (smiles),measurement,setting,value
CCc1nc(-c2ccc(OC)cc2)[nH]c1-c1ccncc1,residual activity,[1],101%
same,residual activity,[2],109%
same,residual activity,[3],105%
same,residual activity,[4],111%
same,residual activity,[5],102%
same,residual activity,[6],100%
same,residual activity,[7],77%
same,residual activity,[8],78%
same,residual activity,[9],71%
same,residual activity,[10],75%
same,residual activity,[11],72%
O=c1c2ccccc2[nH]c(=S)n1CCN1CCC(=C(c2ccc(F)cc2)c2ccc(F)cc2)CC1,residual activity,[12],101%
same,residual activity,[13],91%
c1ccc2c(-c3ccncc3)c[nH]c2c1,residual activity,[12],98%
same,residual activity,[13],87%
Oc1c2ccccc2c2c3c(cccc13)N=N2,residual activity,[12],84%
same,residual activity,[13],87%
Cc1cc2ncc(-c3ccccc3)nc2cc1C,residual activity,[12],106%
same,residual activity,[13],95%
Nc1ncnc2[nH]nc(Nc3ccc(F)cc3)c12,residual activity,[12],103%
same,residual activity,[13],97%
O=C1NC(=O)c2c1c1c3ccccc3[nH]c1n1cncc21,residual activity,[12],83%
same,residual activity,[13],82%
Oc1ccc(Nc2nc(-c3ccc(Cl)cc3)cs2)cc1,residual activity,[12],102%
same,residual activity,[13],103%
Cn1sc(=O)n(Cc2ccccc2)c1=O,residual activity,[12],88%
same,residual activity,[13],88%
COc1cccc(-c2cc(=O)c3ccccc3o2)c1N,residual activity,[12],100%
same,residual activity,[13],99%
O=C(O)c1ccc2c3c1cccc3c(=O)n1c3ccccc3nc21,residual activity,[12],95%
same,residual activity,[13],100%
CC(C)(C)c1nc2c3ccc(F)cc3c3c(=O)[nH]ccc3c2[nH]1,residual activity,[12],72%
same,residual activity,[13],59%
COc1cc2ncnc(N3CCN(C(=O)Nc4ccc(Oc5ccccc5)cc4)CC3)c2cc1OC,residual activity,[12],95%
same,residual activity,[13],85%
CO[C@@H]1[C@H](N(C)C(=O)c2ccccc2)C[C@H]2O[C@]1(C)n1c3ccccc3c3c4c(c5c6ccccc6n2c5c31)C(=O)NC4,residual activity,[12],82%
same,residual activity,[13],79%
COc1ccc(OC)c2c(=S)c3ccccc3[nH]c12,residual activity,[12],94%
same,residual activity,[13],98%
Nc1ccc2ncnc(NCCc3ccc(Oc4ccccc4)cc3)c2c1,residual activity,[12],104%
same,residual activity,[13],105%
CN(C)c1ccc(/C=C2\C(=O)Nc3ccccc32)cc1,residual activity,[12],91%
same,residual activity,[13],97%
CCOc1cc2ncnc(Nc3cccc(Br)c3)c2cc1OCC,residual activity,[12],97%
same,residual activity,[13],100%
NC(=O)Nc1sc(-c2ccc(F)cc2)cc1C(N)=O,residual activity,[12],93%
same,residual activity,[13],85%
C[C@@H](N)[C@H]1CC[C@H](C(=O)Nc2ccncc2)CC1,residual activity,[12],92%
same,residual activity,[13],106%
CN(C)CCCn1cc(C2=C(c3c[nH]c4ccccc34)C(=O)NC2=O)c2ccccc21,residual activity,[12],61%
same,residual activity,[13],87%
COc1ccc(S(=O)(=O)N(CCO)c2ccccc2CN(C)C/C=C/c2ccc(Cl)cc2)cc1,residual activity,[12],97%
same,residual activity,[13],91%
CC(C)n1cnc2c(NCc3ccccc3)nc(NCCCO)nc21,residual activity,[12],101%
same,residual activity,[13],96%
Oc1ccc(-c2nc(-c3ccc(F)cc3)c(-c3ccncc3)[nH]2)cc1,residual activity,[12],109%
same,residual activity,[13],109%
Cc1nc2cc3nc(-c4cccs4)cnc3cc2n1C,residual activity,[12],113%
same,residual activity,[13],103%
NCCNc1ncc(C(N)=O)c(Nc2cccc(C(F)(F)F)c2)n1,residual activity,[12],105%
same,residual activity,[13],100%
O=C1C(Cl)=C(N2C(=O)CCC2=O)C(=O)c2ccccc21,residual activity,[12],98%
same,residual activity,[13],88%
Cn1cc(/C=C2\C(=O)Nc3ccc(S(N)(=O)=O)cc32)c2ccccc21,residual activity,[12],62%
same,residual activity,[13],96%
Cn1cnc2cc3c(Nc4cccc(Br)c4)ncnc3cc21,residual activity,[12],109%
same,residual activity,[13],97%
CC(C)n1cnc2/c(=N/c3cccc(Cl)c3)nc(NCCO)[nH]c21,residual activity,[12],92%
same,residual activity,[13],90%
CC(=O)c1ccc(N2CCOCC2)cc1O,residual activity,[12],105%
same,residual activity,[13],95%
CC[n+]1c(/C=C/N(C)c2ccccc2)n(-c2ccccc2)c2ccc(-c3nc4ccccc4s3)cc21,residual activity,[12],108%
same,residual activity,[13],101%
CCCCc1c(-c2ccc(O)cc2)[nH]c2nccnc12,residual activity,[12],93%
same,residual activity,[13],98%
CCOC(=O)c1c(C)[nH]c(/C=C2\C(=O)Nc3ccccc32)c1C,residual activity,[13],98%
CCN(CC)C(=O)c1ccc(Nc2nc(OCC3CCCCC3)c3nc[nH]c3n2)cc1,residual activity,[13],97%
CC#CC(=O)Nc1cc2c(Nc3ccc(F)c(Cl)c3)ncnc2cn1,residual activity,[12],100%
same,residual activity,[13],95%
O=C(c1ccccc1)c1ccc(N2CCOCC2)cc1O,residual activity,[13],96%
Cc1nc(-c2ccccc2)c(-c2ccncc2)o1,residual activity,[12],104%
same,residual activity,[13],103%
c1ccc(-c2n[nH]c3c2oc2ccccc23)cc1,residual activity,[12],91%
same,residual activity,[13],99%
Cc1ccc(S(=O)(=O)/C=C/C#N)cc1,residual activity,[12],96%
same,residual activity,[13],92%
Nc1ncnc2c1c(-c1ccc(Oc3ccccc3)cc1)cn2C1CCCC1,residual activity,[12],103%
same,residual activity,[13],92%
Cc1cccc(-c2[nH]c(C(C)(C)C)nc2-c2ccc3c(c2)OCO3)n1,residual activity,[12],105%
same,residual activity,[13],103%
N#Cc1c(NC(=O)c2cccc3ccccc23)sc2c1CCCC2,residual activity,[13],98%
O=C1NC(=O)C(c2c[nH]c3ccccc23)=C1c1c[nH]c2ccccc12,residual activity,[13],98%
